The text below walks through data of PubChem BioAssay (NCATS).

“And” between values parts separate entries of the source, which are not always exact repeats. Equal values may be shown once. Unmarked numbers belong to inactive results. Inconclusive results are not listed. The source made the active and inactive calls. Unless noted, the call rests on the fitted dose curve; in most records, active means well fitted curve in the direction sought with a large enough effect; inconclusive means small, poorly fitted or top-dose-only effect, or another doubt; inactive means no such curve, though single readings can be large; an effect the other way counts as inactive or inconclusive.

Sequence of Nuclear receptor subfamily 1 group I member 2 (Rattus norvegicus) (Q9R1A7 whole entry, looked up): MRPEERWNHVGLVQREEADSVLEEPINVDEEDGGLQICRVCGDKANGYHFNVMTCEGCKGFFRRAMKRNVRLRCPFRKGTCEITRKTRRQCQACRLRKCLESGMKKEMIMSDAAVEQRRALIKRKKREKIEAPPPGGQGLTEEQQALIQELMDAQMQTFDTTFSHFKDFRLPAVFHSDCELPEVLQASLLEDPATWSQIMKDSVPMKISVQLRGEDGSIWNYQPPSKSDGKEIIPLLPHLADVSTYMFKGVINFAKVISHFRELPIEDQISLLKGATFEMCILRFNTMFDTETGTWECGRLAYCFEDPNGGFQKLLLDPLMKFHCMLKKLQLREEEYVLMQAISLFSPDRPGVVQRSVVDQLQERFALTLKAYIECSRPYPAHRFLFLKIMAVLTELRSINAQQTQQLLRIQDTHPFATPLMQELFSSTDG

For one assay, the system named is astro (control astrocytes). In words: Drug repurposing screens with cells derived from glioblastoma tumor samples (AID 1345199). Further: nearly all actives have a fitted effect of over 40% in size. Further: potency means the concentration at half of the fitted maximal effect. On activity, negative = cell killing: on the % scale 0 is the no-effect control and ±100 the full control effect. The note with it: viability, ATP luminescence, 48 h; series mostly up to 45.9 µM; activity, negative = cell killing: at the top concentration. In a few lines: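 Primary testing used CD133+ neurospheres from four GBM patients, seven concentrations, 48 h exposure and ATP-based viability; confirmation added three slower-growing patient lines.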
Consider `Cc1cc(OCCOCC[N+](C)(C)Cc2ccccc2)ccc1C(C)(C)CC(C)(C)C`, for which the Potency was 15.8 µM (active).

For the compound `O=C(O)c1ccccc1S`, the “activity, negative = cell killing” value is -11.3%.

With `CC[N+](CC)(CC)CCOC(=O)C(C1CCCC1)C1CCCC1`, the “activity, negative = cell killing” value was -16.9%.

Consider `CC(C(O)c1ccccc1)N(C)CCOC(c1ccccc1)c1ccccc1` (centres undefined), for which the “activity, negative = cell killing” value was -26.6%.

Regarding `CCCCCCCCCCCC[N+](C)(C)Cc1ccccc1`, the Potency is 11.2 µM (active).

Turning to `C[C@H]1NCc2cc(-c3ccc4c(=O)c(C(=O)O)cn(C5CC5)c4c3OC(F)F)ccc21`, the “activity, negative = cell killing” value is 10.1%.

Regarding `CCCCCCCCCCCCCCCC[n+]1ccccc1`, the Potency was 3.16 µM (active).

For the compound `CC(C)(C)c1ccc(O)c(O)c1`, the “activity, negative = cell killing” value is -26.9% [at 91.6 µM].

As for `OCCOCCN1CCN(C(c2ccccc2)c2ccc(Cl)cc2)CC1` (centres undefined), the “activity, negative = cell killing” value was -10%.

With `O=[N+]([O-])c1ccc(O)c2ncccc12`, the Potency was 3.55 µM (active).

Consider `COC(=O)c1c(Cl)c(Cl)c(C(=O)OC)c(Cl)c1Cl`, for which the “activity, negative = cell killing” value is -14% [at 91.6 µM].

With `CN1CCC(Nc2ncc3ncnc(Nc4ccc(F)c(Cl)c4)c3n2)CC1`, the Potency is 17.8 µM (active).

For `O=C1NC2CCCCN2C12CCN(CCCN1c3ccccc3CCc3ccc(Cl)cc31)CC2` (centres undefined), the Potency was 20 µM (active).

In the case of `CCCCCCCCCCCCCC[N+](C)(C)C`, the Potency is 10 µM (active).

As to `O=C1CC2(CCCC2)CC(=O)N1CCNCC1COc2ccccc2O1` (centres undefined), the “activity, negative = cell killing” value was -21.4%.

As for `OCc1cccnc1`, the “activity, negative = cell killing” value was -6.27%.

Regarding `O=C(NN1CCCC1)NS(=O)(=O)c1ccc(Cl)cc1`, the “activity, negative = cell killing” value is -4.28%.

As to `Cc1c(C)c2c(c(C)c1OC(=O)CCC(=O)OCCO)CC[C@@](C)(CCC[C@H](C)CCC[C@H](C)CCCC(C)C)O2`, the Potency is 12.6 µM (active).

Regarding `N=C(N)c1ccc(OCCCOc2ccc(C(=N)N)cc2)cc1`, the Potency was 11.2 µM (active).

For the compound `CCOC(=O)c1ccc(NC(=O)CN2CCCCC2)cc1`, the “activity, negative = cell killing” value is 1.86%.

As for `CCCCCCCCCCCCCCCC[N+](C)(C)Cc1ccccc1`, the Potency is 12.6 µM (active).

Take `O=C(OCC1(COC(=O)c2cccnc2)CCCC(COC(=O)c2cccnc2)(COC(=O)c2cccnc2)C1O)c1cccnc1`: the “activity, negative = cell killing” value is -14.1%.

For `CC(C)(C)C(O)/C=C/c1ccc2c(c1)OCO2` (centres undefined), the “activity, negative = cell killing” value was -9.16%.

Turning to `CC(NCCC(c1ccccc1)c1ccccc1)c1ccccc1` (centres undefined), the Potency was 25.1 µM (active).

With `CC(=O)N[C@@H](CCC(N)=O)C(=O)O`, the “activity, negative = cell killing” value is 0.952%.

`O=C(Nc1ccc(Cl)cc1)Nc1ccc(Cl)c(C(F)(F)F)c1`: the Potency is 10 µM (active).

Take `CCCCC(CC)COC(=O)c1ccccc1C(=O)O` (centres undefined): the “activity, negative = cell killing” value is -11.2% [at 91.6 µM].

As to `CCCCNc1ccc(C(=O)OCCN(CC)CC)cc1`, the “activity, negative = cell killing” value was -23%.

As for `Nc1ccc(O)cc1`, the Potency was 35.5 µM (active).

Consider `CCN(CC)CCOc1ccc(/C(=C(\Cl)c2ccccc2)c2ccccc2)cc1`, for which the Potency is 17.8 µM (active).

`CC[N+]1(CC)CCC(=C(c2ccccc2)c2ccccc2)C1C` (centres undefined): the “activity, negative = cell killing” value was -9.08%.

System in another assay: not listed separately
Nature of the assay: qHTS assay to identify inhibitors of the type 1 interferon - major histocompatibility complex class I in skeletal muscle: Counter screen cell viability and HiBit confirmation (AID 1347412). Further: on the % scale 0 is the no-effect control and ±100 the full control effect; nearly all actives have a fitted effect of over 60% in size. To be noted: iHSKM muscle cells + IFN-b, HiBiT or CellTiter-Glo, 24 h; Potency: HiBiT; Viability, at 45.9 µM (top of the series); activity change, negative = inhibition: at the top concentration. A digest of the protocol: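 Duplicate plates, pinned identically: one read for HiBiT-tagged endogenous HLA-B luminescence, the other for ATP-content viability via CellTiter Glo. Cells were genome-engineered human myoblasts given 4 ng/ml IFN-b; compounds 12-pt, 1:3 from 46 uM final; 24 hr exposure.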
Consider `CCN(CC)CC(=O)OCC(=O)[C@@]1(O)CC[C@H]2[C@@H]3CCC4=CC(=O)CC[C@]4(C)[C@H]3[C@@H](O)C[C@@]21C`, for which the Potency result is “inactive”.

Take `C[C@H]1C[C@@H]2[C@H]([C@@H](O)C[C@@]3(C)[C@H]2CC[C@]3(O)C(=O)CO)[C@@]2(C)C=CC(=O)C=C12`: the “activity change, negative = inhibition” value is 10.7%.

In the case of `CCOC(=O)O[C@]1(C(=O)OCCl)CC[C@H]2[C@@H]3CCC4=CC(=O)C=C[C@]4(C)[C@H]3[C@@H](O)C[C@@]21C`, the Potency result was “inactive”.

Turning to `O=C1Nc2ccccc2C1(c1ccc(O)cc1)c1ccc(O)cc1`, the “activity change, negative = inhibition” value was -27.5%.

As to `CCN(CC)CCOc1ccc(/C(=C(\Cl)c2ccccc2)c2ccccc2)cc1`, the Potency result is “inactive”.

In the case of `CC(C)(C)CC(=O)OCC(=O)[C@@]1(O)CC[C@H]2[C@@H]3CCC4=CC(=O)C=C[C@]4(C)[C@H]3[C@@H](O)C[C@@]21C`, the “activity change, negative = inhibition” value is 8.64%.

Another assay concerns the target Nuclear receptor subfamily 1 group I member 2 (Rattus norvegicus) (UniProt Q9R1A7). In words: qHTS assay for small molecule activators of the rat pregnane X receptor (rPXR) signaling pathway (AID 651751; call rule not given here; further: 0% is about no effect). The note with it: rPXR reporter cells, luciferase (One-Glo), 24 h.
Consider `CCCCCCCCCCCC[N+](C)(C)Cc1ccccc1`, for which the max response is 0.668%.

In the case of `CC(C)(C)c1ccc(O)c(O)c1`, the max response is -0.177% and 2.15%.

On to `OCCOCCN1CCN(C(c2ccccc2)c2ccc(Cl)cc2)CC1` (centres undefined), for which the max response was -2.98%.

In the case of `COC(=O)c1c(Cl)c(Cl)c(C(=O)OC)c(Cl)c1Cl`, the max response was 2.2%.

On to `O=C(Nc1ccc(Cl)cc1)Nc1ccc(Cl)c(Cl)c1`, for which the max response is -12.4%.

Consider `CCCCC(CC)COC(=O)c1ccccc1C(=O)O` (centres undefined), for which the max response is 1.45% and -0.807%.

With `Nc1ccc(O)cc1`, the max response was 4.17%.

In the case of `OCc1c[nH]c2ccccc12`, the max response was 0.925%.

System in the next assay: not listed separately
Nature of the assay: qHTS assay for small molecule activators of the human pregnane X receptor (PXR) signaling pathway (AID 720659; call rule not given here; further: 0% is about no effect). To be noted: DPX-2 HepG2 CYP3A4-luciferase, 24 h; series mostly up to 92.3 µM; activation: at the top concentration. On the technique in general: In qHTS, concentration-response curves come from the screen itself.
Take `CCCCCCCCCCCC[N+](C)(C)Cc1ccccc1`: the “activation” value is 24.3%.

Regarding `CCCCCCCCCCCCCCCC[n+]1ccccc1`, the “activation” value was -5.44%.

`O=C(Nc1ccc(Cl)cc1)Nc1ccc(Cl)c(Cl)c1`: the “activation” value is -20.4%.

`OCc1c[nH]c2ccccc12`: the “activation” value is -2.27%.
